Experimental data reported in PubChem BioAssay.
The source made the active and inactive calls.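 How the source made its calls, unless noted: active means compound raises insulin release from rat beta cells at 5 mM glucose, no numeric limit stated; inactive means the rest.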

How the values were obtained:
[1] = Wnt pathway potentiators raising nuclear beta-catenin – imaging, WNT3A-conditioned medium, mouse C2C12, NPC library, primary screen (AID 1117326; in the data active means nuclear beta-catenin stimulation mostly above about 4.2%, no sharp cut-off; inactive means mostly below about 10%; further: reference of the scale not given here); conditions: stronger effect = higher value
[2] = stimulators of insulin release from INS-1E, primary screen, cell-based, 5 mM glucose, NPC library (AID 1117329); conditions: rat INS-1E insulin secretion, at 10 µM, stronger effect = higher value; further: reference of the scale not given here
[3] = growth inhibition of GSK3B-pretreated HCT116 cells – cell-based, CellTiter-Glo, 0.2 to 20 µM (AID 1117336;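 active means compounds lowering colon cancer cell viability after pretreatment blocking the GSK3B kinase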); conditions: HCT116 viability after GSK3B inhibitor, at 20 µM, stronger effect = higher value
[4] = inhibition of endothelial tube formation, primary screen, imaging, VEGF stimulated, CD31 staining, tube area, NPC library (AID 1117340;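 active means compound that reduces growth-factor-driven endothelial tube area in a mixed cell culture, no cutoff stated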); conditions: VEGF-stimulated ADSC/ECFC co-culture, at 10 µM, stronger effect = higher value
[5] = GLP1 release stimulators, primary, NCI-H716, NPC library (AID 1117341;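 active means compound raises GLP1 secretion from the human gut endocrine cells, with no numeric limit stated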; further: reference of the scale not given here); conditions: NCI-H716 cells, at 10 µM, stronger effect = higher value
[6] = HCT116 colon cancer cell growth inhibition, primary screen, CellTiter-Glo luminescence, NPC library (AID 1117342;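 active means compounds that lower survival of HCT116 colon cancer cells in the luminescence readout, no numeric limit stated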); conditions: at 20 µM (top of the series)
[7] = reduced SW480 viability measured with CellTiter-Glo, NPC library, primary (AID 1117343;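 active means compounds that lower viability of the colon cancer cells in the luminescence readout, with no numeric limit stated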); conditions: CellTiter-Glo luminescence; at 20 µM (top of the series)
[8] = NPC library primary testing for decreased DLD-1 cell viability via CellTiter-Glo (AID 1117346;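 active means compounds that lower survival of DLD-1 colon cancer cells in the luminescence readout, no cutoff given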); conditions: DLD-1 viability, CellTiter-Glo luminescence; at 20 µM (top of the series)

SMILES	nuclear beta-catenin stimulation ([1]; at 10 µM)	nuclear beta-catenin stimulation ([1]; stimulation, at 2 µM)	insulin secretion stimulation [2]	viability decrease [3]	tube area decrease [4]	GLP1 secretion stimulation [5]	inhibition of viability [6]	viability decrease (inhibition) [7]	viability decrease (inhibition) [8]
CNc1c2c(nn1C)CCCC2	0.2% (inactive)	0.4%	0% (inactive)	-3.4% (inactive)	16.1% (inactive)	0% (inactive)	-4.2% (inactive)	-2.2% (inactive)	0.1% (inactive)
CN1[C@@H]2CC[C@H]1CC(NC(=O)n1c(=O)[nH]c3ccccc31)C2 (some centres undefined)	1.7% (inactive)	1%	0.4% (inactive)	-2.9% (inactive)	-4.6% (inactive)	2.8% (inactive)	23.7% (inactive)	5.3% (inactive)	-7.7% (inactive)
C=C1C(=C/C=C2\CCC[C@]3(C)[C@@H]([C@H](C)/C=C/[C@@H](O)C4CC4)CC[C@@H]23)C[C@@H](O)C[C@@H]1O	2.6% (inactive)	4.1%	4.15% (inactive)	103% (active)	19.7% (inactive)	3.9% (inactive)	82% (active)	111% (active)	92.9% (active)
Cc1ccc(CCn2c3c(c4cc(Cl)ccc42)CN(C)CC3)cn1	0.2% (inactive)	0.7%	42% (active)	40.3% (inactive)	3.4% (inactive)	1.7% (inactive)	62.1% (active)	81.6% (active)	11.5% (inactive)
CC(C)(C)c1ccc2c(S(=O)(=O)O)c(C(C)(C)C)ccc2c1	-2.9% (inactive)	-1.4%	0.3% (inactive)	-22% (inactive)	-2.7% (inactive)	1% (inactive)	-18.9% (inactive)	9% (inactive)	-14.4% (inactive)
Cc1ccc(C(C)C)c(O)c1	0.6% (inactive)	0.8%	-3.2% (inactive)	-0.65% (inactive)	15.5% (inactive)	-0.9% (inactive)	-2.9% (inactive)	74.8% (active)	1.9% (inactive)
CCOC(=O)NNc1ccc(N(CC)CC(C)O)nn1 (centres undefined)	-1.1% (inactive)	0.1%	0.3% (inactive)	-1% (inactive)	-17.2% (inactive)	1.1% (inactive)	6.1% (inactive)	2.6% (inactive)	1% (inactive)
CSCC[C@H](N)C(=O)O	1.9% (inactive)	1.3%	0.5% (inactive)	-8.1% (inactive)	2.3% (inactive)	-2.6% (inactive)	0.5% (inactive)	0.4% (inactive)	-6% (inactive)
COc1ccc(C=CC(=O)O)cc1	-1.4% (inactive)	0%	1% (inactive)	-39% (inactive)	4.7% (inactive)	-4.2% (inactive)	2.2% (inactive)	-6.4% (inactive)	-5.9% (inactive)
NCCNc1cccc2ccccc12	1.9% (inactive)	1.1%	1.9% (inactive)	-5.55% (inactive)	-35.7% (inactive)	0.6% (inactive)	17.2% (inactive)	51.5% (active)	7.9% (inactive)
Nc1ccc(S(=O)(=O)Nc2ccccc2)cc1	1% (inactive)	0.9%	-2.7% (inactive)	-9.8% (inactive)	10.5% (inactive)	3.7% (inactive)	-1.7% (inactive)	5.2% (inactive)	0.95% (inactive)
COc1ccc([C@@H]2CC(=O)c3c(O)cc(O[C@@H]4O[C@H](CO[C@@H]5O[C@@H](C)[C@H](O)[C@@H](O)[C@@H]5O)[C@@H](O)[C@H](O)[C@@H]4O)cc3O2)cc1O	1.6% (inactive)	2.4%	-0.9% (inactive)	-10.2% (inactive)	-4.7% (inactive)	-1% (inactive)	-1.6% (inactive)	-2.4% (inactive)	41.4% (inactive)
COC(=O)C1=C(C)NC(C)=C(C(=O)OCCc2ccc(N3CCN(C(c4ccccc4)c4ccccc4)CC3)cc2)C1c1cccc([N+](=O)[O-])c1 (centres undefined)	2.5% (inactive)	0.7%	0% (inactive)	14.1% (inactive)	44.2% (active)	-3.4% (inactive)	32.3% (inactive)	39.1% (inactive)	-1.2% (inactive)
NC(=O)C[C@H](N)C(=O)O	3% (inactive)	1.1%	-1.3% (inactive)	-1% (inactive)	-19.4% (inactive)	2.4% (inactive)	0.3% (inactive)	0.2% (inactive)	5.4% (inactive)
C/C=C/c1ccc(O)c(OC)c1	9.7% (inactive)	0.5%	-0.1% (inactive)	2.5% (inactive)	-5.2% (inactive)	-3.8% (inactive)	8.25% (inactive)	51.6% (active)	18.6% (inactive)
Nc1ccc2c(c1)CN1C(=O)c3ccccc3C1=N2	3.6% (inactive)	-0.3%	4.2% (inactive)	44.4% (inactive)	44.6% (active)	2% (inactive)	13.1% (inactive)	79.4% (active)	28.1% (inactive)
